BL2 CD40 inh: CD40 pathway inhibition in BL2 cells | BL2 NF-kB luciferase reporter, CD40L-induced, 4 h | inhibition, % at 10 µM | 0.94% of 83,000 active | AID 1053188;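 active = mean inhibition of at least 50% with a set share of replicates also reaching that level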
Hits are given with their value; – = inactive; [ ] = another dose, or the depositor's remark. This excerpt belongs to a sample that is enriched for hits.

SMILES | BL2 CD40 inh
C[C@@H]1CCCCO[C@@H](CN(C)Cc2ccc(C(F)(F)F)cc2)[C@@H](C)CN([C@H](C)CO)C(=O)c2cc(NC(=O)Nc3cccc4ccccc34)ccc2O1 | –
CC(C)NC(=O)N1[C@H](CO)[C@@H]2c3ccccc3N(C(=O)C3CCC3)C[C@@H]21 | –
COc1ccccc1OCC(=O)N1CCN(c2ccccc2OC)CC1 | –
C[C@@H]1CN(C)C(=O)c2cc([N+](=O)[O-])ccc2O[C@H]1CN(C)C(=O)OC(C)(C)C | –
C/C=C/c1ccc([C@H]2[C@@H](CO)N(C(C)=O)C23CN(C(=O)NC2CCCCC2)C3)cc1 | –
O=C(Nc1ccccc1)N1CC(=O)N2[C@H](CO)[C@H](c3ccc(C#CC4CCCCC4)cc3)[C@H]2C1 | –
COCC(=O)N1[C@H](C#N)[C@H](c2ccccc2-c2cccc(C)c2)[C@@H]1CO | –
CN1C(=O)c2cc(NC(=O)c3ccc(F)cc3)ccc2OC[C@H]2O[C@@H](CC(=O)NCC3CCCCC3)CC[C@@H]21 | –
C[C@H]1CN(C)C(=O)c2cccc(N)c2O[C@H]1CN(C)C(=O)OC(C)(C)C | –
c1ccc(-c2nc(N3CCCCCC3)c3ccccc3n2)nc1 | 53
O=C1C[C@@H](c2ccccc2)C(=O)N[C@H](c2ccccc2)C/C=C\C[C@H](c2ccccc2)N1 | –
O=S(=O)(Cc1ccccc1)N1[C@@H]2CNC[C@H]1C2c1ccc(/C=C/c2ccccc2)cc1 (stereo not given in full) | –
C(=NN=C1c2ccccc2-c2ccccc21)c1c[nH]c2ccccc12 | –
CO[C@H]1CN(C)C(=O)c2cc(NC(=O)C3CCOCC3)ccc2OC[C@H](C)NC[C@H]1C | –
CC(C)[C@H]1C(=O)N[C@H](c2ccc3c(c2)OCO3)CC=CC[C@@H](C)Oc2ccccc2C(=O)N1C (mixture of isomers) | –
Nc1ccc(Sc2nnnn2-c2ccccc2)c(Cl)c1 | –
C[C@@H]1CN(C)C(=O)Cc2cc(N)ccc2O[C@@H]1CN(C)C(=O)OC(C)(C)C | –
C[C@@H]1CN([C@H](C)CO)C(=O)c2cc(NC(=O)Nc3ccc(C(F)(F)F)cc3)ccc2O[C@@H](C)CCCCO[C@@H]1CN(C)CC1CCCCC1 | –
O=C(CN1C(=O)C2CCCCC2C1=O)Nc1nc2ccc(F)cc2s1 (stereo not given) | –
CCCC#Cc1ccc2c(c1)[C@@H]1[C@@H](CCN1C(=O)C1CC1)[C@@H](CO)N2 | –
CC(=O)N1[C@@H]2CN(CC(F)(F)F)C[C@H]1C2c1ccccc1 (stereo not given in full) | –
O=C(NC1CCCCNC1=O)c1ccccc1 (stereo not given) | –
Cc1nn2c(-c3cccnc3)ccnc2c1-c1ccccc1 | –
C[C@H](CO)N1C[C@H](C)[C@@H](CN(C)Cc2cccnc2)OCc2ccccc2-c2c(n(C)c3ccccc23)C1=O | –
CC(=O)N(C)C[C@@H]1Oc2c(N)cccc2C(=O)N(C)C[C@@H]1C | –
SMILES | BL2 CD40 inh
COc1ccc(NC(=O)Nc2ccc3c(c2)[C@@H]2C[C@@H](CC(=O)N4CCN(C)CC4)O[C@@H](CO)[C@@H]2O3)cc1 | –
O=C(CN1C(=O)c2cccc([N+](=O)[O-])c2C1=O)OCC(=O)N1CCCCC1 | 61
C[C@@H]1CN([C@H](C)CO)C(=O)c2c(c3ccccc3n2C)-c2ccccc2CO[C@@H]1CN(C)C(=O)Nc1ccccc1C(F)(F)F | –
CCn1c2ccccc2nc2cc3c(cc21)c(Cl)c(=O)c1ccccc13 | 90
CC(=O)N1[C@@H]2CN(C(=O)NC(C)C)C[C@H]1C2c1ccccc1 (stereo not given in full) | –
C[C@@H]1CCCCO[C@@H](CN(C)Cc2ccc(C(F)(F)F)cc2)[C@H](C)CN([C@@H](C)CO)C(=O)c2cc(NC(=O)Nc3cccc4ccccc34)ccc2O1 | –
Cc1cc(C)c2c(c1)SC1=NC(c3ccccc3)(C(F)(F)F)NC(=O)N12 (stereo not given) | 50
COc1ccc(S(=O)(=O)Nc2ccc3c(c2)C(=O)N([C@H](C)CO)C[C@@H](C)[C@@H](CN(C)Cc2ccc(C(F)(F)F)cc2)OCCCC[C@H](C)O3)cc1 | 58[25 µM]
C[C@H](CO)N1C[C@H](C)[C@@H](CN(C)Cc2ccc(C(F)(F)F)cc2)Oc2ccc(NS(=O)(=O)c3ccc(Cl)cc3)cc2CC1=O | 52
CCc1cc2c(COC(=O)c3cc(S(=O)(=O)N4CCOCC4)ccc3F)cc(=O)oc2cc1O | 51
CCCN(C)C[C@H]1OCc2cnnn2CCCC(=O)N([C@@H](C)CO)C[C@H]1C | –
C[C@@H]1CN([C@@H](C)CO)C(=O)c2ccccc2-c2ccccc2CO[C@@H]1CN(C)Cc1ccc(Oc2ccccc2)cc1 | 62[25 µM]
N#Cc1cccc(-c2ccc(C3[C@@H]4CN(C(=O)Nc5ccc6c(c5)OCO6)C[C@H]3N4)cc2)c1 (stereo not given in full) | –
Cc1onc(-c2ccccc2Cl)c1-c1nc(-c2ccccn2)no1 | –
C[C@@H]1CN([C@H](C)CO)C(=O)c2ccccc2-c2ccccc2CO[C@@H]1CN(C)Cc1ccc(Oc2ccccc2)cc1 | –
O=C1C(=C(c2ccccc2)N2CCOCC2)Cc2ccccc21 | 89
CN1[C@@H]2Cn3c(ccc(-c4cccnc4)c3=O)[C@H]1[C@@H](C(=O)N1CCC(Cc3ccccc3)CC1)[C@@H]2CO | –
CC(=O)N(C)c1ccc(NC(=S)Nc2ccc(C(C)C)cc2)cc1 | –
CCOc1ccccc1NC(=O)c1cccc(NC(=O)c2cccnc2)c1 | –
O=C(Cc1ccncc1)NCC[C@H]1CC[C@@H](NC(=O)C2CCCC2)[C@H](CO)O1 | –
C[C@@H]1CCCCO[C@H](CN(C)Cc2ccc(C(F)(F)F)cc2)[C@@H](C)CN([C@@H](C)CO)C(=O)c2cc(NC(=O)Nc3cccc4ccccc34)ccc2O1 | 51[25 µM]
Cc1ccc(S(=O)(=O)Nc2ccc3c(c2)C(=O)N([C@@H](C)CO)C[C@H](C)[C@@H](CN(C)C(=O)Nc2ccc(F)cc2)OCCCC[C@@H](C)O3)cc1 | –
COC(=O)c1ccccc1NC(=O)C(CCS(C)(=O)=O)NC(C)=O (stereo not given) | –
O=C(c1ccccc1)c1ccc(C(=O)N2CCCC(C(F)(F)F)C2)cc1 (stereo not given) | –
CC(C)[C@@H](C)NC(=O)N(C)C[C@H]1OCc2ccccc2-c2ccccc2C(=O)N([C@H](C)CO)C[C@H]1C | –
SMILES | BL2 CD40 inh
COc1ccc(NC(=O)Nc2ccc3c(c2)C(=O)N([C@@H](C)CO)C[C@@H](C)[C@H](CN(C)Cc2ccc(C(F)(F)F)cc2)OCCCC[C@@H](C)O3)cc1 | –
CC1CC(C)(C)Nc2ccc(N=O)cc21 (stereo not given) | –
O=S(=O)(CCSc1ccccn1)c1nc2ccccc2s1 | 59
CCCC#Cc1ccc2c(c1)[C@H]1[C@H](CCN1S(=O)(=O)c1cn(C)cn1)[C@H](CO)N2 | –
CC(=O)NC(CC(C)C)C(=O)NC(Cc1ccccc1)C(=O)CCl (stereo not given) | –
C[C@@H]1CN([C@@H](C)CO)C(=O)Cc2cc(NS(=O)(=O)c3ccc(F)cc3)ccc2O[C@H]1CN(C)Cc1ccncc1 | –
O=C1CC(=O)OC(c2ccc([N+](=O)[O-])cc2)O1 | 86
CCC(=O)N1CC2(C1)CN(Cc1cccc(Cl)c1)[C@H](CO)c1[nH]c3cc(OC)ccc3c12 | –
C[C@H]1CN(C)C(=O)c2cccc(N(C)C)c2O[C@H]1CN(C)C | –
O=C(Cc1ccccn1)N[C@H]1CC[C@H](CCNS(=O)(=O)c2cccc(F)c2)O[C@H]1CO | –
CC(C)NC(=O)N(C)C[C@@H]1Oc2ccc(N)cc2CC(=O)N(C)C[C@H]1C | –
C[C@@H]1CN([C@@H](C)CO)C(=O)c2c(c3ccccc3n2C)-c2ccccc2CO[C@H]1CN(C)C(=O)c1cc(Cl)cc(Cl)c1 | –
CSc1nnc(NC(=O)c2nc(S(=O)(=O)Cc3ccccc3)ncc2Cl)s1 | 102
O=C1CSC(c2ccc([N+](=O)[O-])cc2)N1CCN1CCCCC1 (stereo not given) | –
CCOC(=O)N1CCN(S(=O)(=O)c2ccc3c(c2)CCN3C(=O)C2CCC2)CC1 | –
